Measurements as given in paper PMC7862700, “An all-to-all approach to the identification of sequence-specific readers for epigenetic DNA modifications on cytosine”.

Experiments:
Assay in all cases: DAPPL (digital affinity profiling via proximity ligation, sequencing); 10 mM Tris-HCl pH 7.5, 50 mM NaCl, 1 mM DTT, 4% glycerol, room temperature, 30 min; GST-TFs on glutathione beads, 16-mer random dsDNA library, 0.1% formaldehyde crosslink after washing; high values mean tight binding
FEV = target: T1, FEV (Homo sapiens, UniProt Q99581 1-238); details: protein: recombinant; tags: N-terminal GST; dsDNA, one strand shown
T1 sequence: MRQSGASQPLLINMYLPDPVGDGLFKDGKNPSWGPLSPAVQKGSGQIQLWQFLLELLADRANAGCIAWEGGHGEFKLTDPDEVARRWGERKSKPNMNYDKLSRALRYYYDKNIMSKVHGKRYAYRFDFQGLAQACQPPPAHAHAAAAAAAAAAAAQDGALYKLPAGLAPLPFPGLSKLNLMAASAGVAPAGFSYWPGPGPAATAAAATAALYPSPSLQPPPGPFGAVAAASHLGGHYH
In short: (§1)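 GST fusions of human transcription factors were expressed in yeast and captured with glutathione beads. Once given DNA barcodes and pooled alongside a tag-only sample, they were incubated for 30 min at room temperature with 200 nmole of a random double-stranded 16-mer DNA library in Tris/NaCl/DTT/glycerol buffer, then washed, crosslinked (0.1% formaldehyde), proximity-ligated, PCR-amplified and sequenced on an Illumina NextSeq500. The binding signal of each hexamer is its read frequency for a factor divided by its frequency for the tag-only sample.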

ETV5 = ETV5 (Homo sapiens, UniProt P41161 1-510); details: protein: recombinant; tags: N-terminal GST; dsDNA, one strand shown
In short: as §1

HSF1 = HSF1 (Homo sapiens, UniProt Q00613 1-529); details: protein: recombinant; tags: N-terminal GST; chain copies: 3; dsDNA, one strand shown
In short: as §1

SPIC = target: T2, SPIC (Homo sapiens, UniProt Q8N5J4 1-248); details: protein: recombinant; tags: N-terminal GST; dsDNA, one strand shown
T2 sequence: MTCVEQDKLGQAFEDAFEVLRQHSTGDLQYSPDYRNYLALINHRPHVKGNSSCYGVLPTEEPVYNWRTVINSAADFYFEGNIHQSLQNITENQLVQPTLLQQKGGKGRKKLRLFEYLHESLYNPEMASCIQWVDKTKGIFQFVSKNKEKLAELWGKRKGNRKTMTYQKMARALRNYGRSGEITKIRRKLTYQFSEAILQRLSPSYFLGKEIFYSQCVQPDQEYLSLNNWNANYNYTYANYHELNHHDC
In short: as §1

ELF4 = ELF4 (Homo sapiens, UniProt Q99607 1-663); details: protein: recombinant; tags: N-terminal GST; dsDNA, one strand shown
In short: as §1

ELK4 = target: T3, ELK4 (Homo sapiens, UniProt P28324-2 1-405); details: protein: recombinant; tags: N-terminal GST; dsDNA, one strand shown
T3 sequence: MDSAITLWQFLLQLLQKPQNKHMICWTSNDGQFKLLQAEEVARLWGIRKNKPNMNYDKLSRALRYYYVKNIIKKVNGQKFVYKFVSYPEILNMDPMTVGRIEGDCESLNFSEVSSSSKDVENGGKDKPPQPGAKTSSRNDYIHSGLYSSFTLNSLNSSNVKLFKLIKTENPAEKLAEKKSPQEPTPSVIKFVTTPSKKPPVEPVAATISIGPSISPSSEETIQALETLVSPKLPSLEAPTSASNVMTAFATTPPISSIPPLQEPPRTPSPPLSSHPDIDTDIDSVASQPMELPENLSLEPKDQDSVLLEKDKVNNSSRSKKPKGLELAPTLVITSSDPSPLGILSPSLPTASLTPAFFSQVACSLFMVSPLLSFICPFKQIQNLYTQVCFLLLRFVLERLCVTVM
In short: as §1

ETV2 = target: T4, ETV2 (Homo sapiens, UniProt O00321 1-342); details: protein: recombinant; tags: N-terminal GST; dsDNA, one strand shown
T4 sequence: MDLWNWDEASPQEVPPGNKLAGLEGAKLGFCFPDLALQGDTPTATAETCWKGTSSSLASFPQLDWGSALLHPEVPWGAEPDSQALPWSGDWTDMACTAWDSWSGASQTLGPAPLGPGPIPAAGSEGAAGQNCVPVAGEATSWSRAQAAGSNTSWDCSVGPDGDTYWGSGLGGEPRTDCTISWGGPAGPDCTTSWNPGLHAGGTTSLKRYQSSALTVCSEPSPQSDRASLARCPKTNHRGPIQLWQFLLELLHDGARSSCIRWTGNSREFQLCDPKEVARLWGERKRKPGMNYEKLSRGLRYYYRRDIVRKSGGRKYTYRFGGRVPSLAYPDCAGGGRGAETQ
In short: as §1

ELF3 = target: T5, ELF3 (Homo sapiens, UniProt P78545 1-371); details: protein: recombinant; tags: N-terminal GST; dsDNA, one strand shown
T5 sequence: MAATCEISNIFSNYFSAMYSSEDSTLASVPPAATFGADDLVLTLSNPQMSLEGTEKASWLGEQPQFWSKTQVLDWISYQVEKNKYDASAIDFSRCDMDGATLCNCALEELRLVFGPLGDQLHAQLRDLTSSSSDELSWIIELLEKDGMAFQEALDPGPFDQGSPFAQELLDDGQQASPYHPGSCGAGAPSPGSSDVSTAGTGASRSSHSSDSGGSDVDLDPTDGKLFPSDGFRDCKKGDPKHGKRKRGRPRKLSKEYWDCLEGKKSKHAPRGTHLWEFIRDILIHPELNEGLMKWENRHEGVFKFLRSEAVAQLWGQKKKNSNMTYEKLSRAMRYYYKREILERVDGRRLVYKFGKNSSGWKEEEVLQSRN
In short: as §1

CRX = CRX (Homo sapiens, UniProt O43186 1-299); details: protein: recombinant; tags: N-terminal GST; dsDNA, one strand shown
In short: as §1

ETV1 = ETV1 (Homo sapiens, UniProt P50549 1-477); details: protein: recombinant; tags: N-terminal GST; dsDNA, one strand shown
In short: as §1

Chain of ETV5 (P41161 whole entry): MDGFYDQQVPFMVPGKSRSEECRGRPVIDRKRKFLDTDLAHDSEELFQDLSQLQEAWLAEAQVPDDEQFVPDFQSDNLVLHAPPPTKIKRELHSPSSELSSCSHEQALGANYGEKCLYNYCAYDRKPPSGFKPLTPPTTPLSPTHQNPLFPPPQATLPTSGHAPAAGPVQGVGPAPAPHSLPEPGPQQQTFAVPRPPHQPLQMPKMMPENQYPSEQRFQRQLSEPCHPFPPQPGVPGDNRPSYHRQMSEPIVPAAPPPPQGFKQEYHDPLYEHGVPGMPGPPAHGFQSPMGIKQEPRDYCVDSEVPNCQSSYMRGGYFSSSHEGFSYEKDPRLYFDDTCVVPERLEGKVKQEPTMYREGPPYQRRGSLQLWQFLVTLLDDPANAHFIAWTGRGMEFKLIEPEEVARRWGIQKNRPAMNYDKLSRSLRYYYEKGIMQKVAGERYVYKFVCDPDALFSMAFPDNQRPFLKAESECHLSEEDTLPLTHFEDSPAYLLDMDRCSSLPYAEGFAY
Chain of HSF1 (Q00613 whole entry): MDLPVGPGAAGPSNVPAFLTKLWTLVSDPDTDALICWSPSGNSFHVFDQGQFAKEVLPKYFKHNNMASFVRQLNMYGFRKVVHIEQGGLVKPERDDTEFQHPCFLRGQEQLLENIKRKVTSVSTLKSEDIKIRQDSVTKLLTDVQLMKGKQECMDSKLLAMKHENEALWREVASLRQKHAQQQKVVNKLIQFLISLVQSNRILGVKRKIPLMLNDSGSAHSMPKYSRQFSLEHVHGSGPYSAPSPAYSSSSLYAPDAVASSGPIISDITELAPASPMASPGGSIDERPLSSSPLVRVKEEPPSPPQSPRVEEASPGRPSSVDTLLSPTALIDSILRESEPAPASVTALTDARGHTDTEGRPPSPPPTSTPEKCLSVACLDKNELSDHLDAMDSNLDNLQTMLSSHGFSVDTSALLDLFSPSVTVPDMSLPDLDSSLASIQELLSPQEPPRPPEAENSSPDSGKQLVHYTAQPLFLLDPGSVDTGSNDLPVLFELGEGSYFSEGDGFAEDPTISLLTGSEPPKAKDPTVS
Chain of ETV1 (P50549 whole entry): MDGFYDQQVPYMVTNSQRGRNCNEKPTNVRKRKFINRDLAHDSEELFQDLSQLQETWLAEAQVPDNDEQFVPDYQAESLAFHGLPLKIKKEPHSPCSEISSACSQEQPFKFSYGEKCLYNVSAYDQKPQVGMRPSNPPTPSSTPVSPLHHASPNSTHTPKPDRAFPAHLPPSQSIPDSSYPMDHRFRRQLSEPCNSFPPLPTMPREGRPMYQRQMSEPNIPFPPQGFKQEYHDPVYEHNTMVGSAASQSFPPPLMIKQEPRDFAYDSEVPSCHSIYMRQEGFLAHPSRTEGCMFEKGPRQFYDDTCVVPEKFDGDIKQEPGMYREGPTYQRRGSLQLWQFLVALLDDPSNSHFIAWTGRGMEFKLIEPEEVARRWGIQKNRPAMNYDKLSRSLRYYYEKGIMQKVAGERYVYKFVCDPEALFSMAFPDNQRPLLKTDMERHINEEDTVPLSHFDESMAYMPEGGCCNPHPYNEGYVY
Chain of CRX (O43186 whole entry): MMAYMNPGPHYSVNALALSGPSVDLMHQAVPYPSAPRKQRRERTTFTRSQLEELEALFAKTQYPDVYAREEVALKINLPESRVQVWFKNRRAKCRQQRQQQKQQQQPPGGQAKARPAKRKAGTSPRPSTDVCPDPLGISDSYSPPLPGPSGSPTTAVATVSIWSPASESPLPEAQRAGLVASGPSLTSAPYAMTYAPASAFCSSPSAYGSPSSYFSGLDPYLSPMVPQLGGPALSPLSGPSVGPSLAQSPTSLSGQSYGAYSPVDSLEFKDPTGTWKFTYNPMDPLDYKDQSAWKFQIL
Chain of ELF4 (Q99607 whole entry): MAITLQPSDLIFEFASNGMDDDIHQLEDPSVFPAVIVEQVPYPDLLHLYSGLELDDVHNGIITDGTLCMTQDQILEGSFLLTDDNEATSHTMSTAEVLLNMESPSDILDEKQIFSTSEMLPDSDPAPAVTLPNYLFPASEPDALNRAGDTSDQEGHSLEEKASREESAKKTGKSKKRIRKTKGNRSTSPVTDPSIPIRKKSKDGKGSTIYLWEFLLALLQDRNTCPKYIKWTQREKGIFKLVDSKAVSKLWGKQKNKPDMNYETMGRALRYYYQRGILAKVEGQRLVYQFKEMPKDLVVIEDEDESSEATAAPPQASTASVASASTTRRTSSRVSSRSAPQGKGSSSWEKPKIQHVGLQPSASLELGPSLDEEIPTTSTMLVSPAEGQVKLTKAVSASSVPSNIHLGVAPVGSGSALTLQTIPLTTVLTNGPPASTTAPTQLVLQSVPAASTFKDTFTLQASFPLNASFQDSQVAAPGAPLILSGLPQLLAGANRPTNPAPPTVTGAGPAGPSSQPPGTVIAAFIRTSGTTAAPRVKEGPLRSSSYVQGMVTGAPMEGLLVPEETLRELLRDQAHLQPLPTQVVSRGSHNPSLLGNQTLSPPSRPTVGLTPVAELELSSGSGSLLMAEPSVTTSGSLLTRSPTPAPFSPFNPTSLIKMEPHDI

ACTACC was tested, and the binding signal (FEV) was 1.55 fold enrichment (6-mer frequency, TF over GST control), the binding signal (ETV5) was 1.64 fold enrichment (6-mer frequency, TF over GST control) and the binding signal (HSF1) was 1.09 fold enrichment (6-mer frequency, TF over GST control). The binding signal (SPIC) was 1.58 fold enrichment (6-mer frequency, TF over GST control), the binding signal (ELF4) was 1.66 fold enrichment (6-mer frequency, TF over GST control) and the binding signal (ELK4) was 1.59 fold enrichment (6-mer frequency, TF over GST control). The binding signal (ETV2) was 1.72 fold enrichment (6-mer frequency, TF over GST control), the binding signal (ELF3) was 1.58 fold enrichment (6-mer frequency, TF over GST control) and the binding signal (CRX) was 1.1 fold enrichment (6-mer frequency, TF over GST control). For the same sequence, the binding signal (ETV1) was 1.59 fold enrichment (6-mer frequency, TF over GST control).
